This is one part of a sample in which hits are shown more often than they occur.
Menin MLL FP TR: menin-MLL binding inhibition, Texas Red mutant peptide | O00255 | Menin + Texas Red MLL mutant peptide, fluorescence polarization | Potency, µM (series often up to 61.6 µM), for inactives: top-dose FP activity change, negative = inhibition, actives largely listed as inhibitors | actives 0.23% (n = 270,000) | AID 1768; active = well fitted inhibition curve with a large enough effect in the polarisation, with a control signal flat, not every such curve was filed as active; inconclusive = small, poorly fitted or top-dose-only effect, or effect the other way, or a change in a side signal; inactive = no such curve, though single readings can be large or run the other way; the % refers to the polarisation; note: potency is the fitted concentration of half-maximal effect; % of control where 0% means no effect
ClpP mod: qHTS Assay for Activators of ClpP | ATP-dependent Clp protease proteolytic subunit (Bacillus subtilis (strain 168)), P80244 | purified B. subtilis ClpP, FRET peptide cleavage, 20 min | Potency, µM (series often up to 57.5 µM), for the others: at the highest dose activity change, negative = active | actives 1.9% (n = 340,000) | AID 651965, 2013; active = well fitted falling curve with a large enough effect; inconclusive = small, poorly fitted or top-dose-only effect; inactive = no such curve, though single readings can be large or run the other way; note: potency is the fitted concentration of half-maximal effect; the source files actives as falling curves though it sought activators and does not explain the sign; nearly all actives have a fitted effect of over 65% in size
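ClpP 10 microg/mL final, pH 8 Tris/KCl buffer with BSA, glycerol, Tween-20; compound pinned in; FRET-FV substrate; RT 20 min; Ex320/Em430; ΔFRET vs ADEP 5.8 microM, DMSO, no enzyme.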
p53 reactivator: re-activators of mutant p53 | AID 504706 | actives 0.063% (n = 320,000) | Potency, µM (highest dose often 92.2 µM), for inactives: at the highest dose activity change, positive = activation, usual class: activators | H1299 p53-A138V BP100-luciferase reporter, luminescence, 24 h; active = well fitted activation curve with a large enough effect; inconclusive = small, poorly fitted or top-dose-only effect; inactive = no such curve, though single readings can be large or run the other way; note: potency is the fitted concentration of half-maximal effect; % of control where 0% means no effect; nearly all actives have a fitted effect of over 45% in size
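H1299 (p53-null), stable ts p53-A138V + BP100-Luc; 1000 cells/well, Opti-MEM/10% FBS; cpd 4 pt, 1:5; 24 h, 37 deg C, 5% CO2; detection reagent 10 min RT; luminescence.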
CXXC DNA block: blocks binding of human MLL CXXC domain to DNA; MLL-CXXC / FITC-HOXA9 DNA fluorescence polarization; Potency, µM (highest dose often 115 µM), without a hit: at the highest dose activity change, negative = inhibition, actives largely listed as inhibitors; actives 0.037% (n = 290,000); active = well fitted inhibition curve with a large enough effect in the polarisation, with a control signal flat, not every such curve was filed as active; inconclusive = small, poorly fitted or top-dose-only effect, or effect the other way, or a change in a side signal; inactive = no such curve, though single readings can be large or run the other way; the % refers to the polarisation; note: potency is the fitted concentration of half-maximal effect
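Purified MLL-CXXC (added from a 7 uM solution) was preincubated 5 min at ambient with pinned compounds in 50 mM Tris-HCl pH 7.5, 50 mM NaCl, 1 mM DTT, 0.05% BSA. Fluorescein-labeled HOX-A9 DNA (50 nM solution) followed, 30 min, then polarization read.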
Menin MLL FP FL: displaces fluorescein MLL peptide from human menin | FP activity change, % at 61.4 µM | 290,000 tested, under 10 active | AID 1766 | Fluorescence polarization, fluorescein-MLL peptide displacement from menin; active = well fitted curve in the direction sought with a large enough effect in the polarisation, not every such curve was filed as active; inconclusive = small, poorly fitted or top-dose-only effect, or effect the other way, or a change in a side signal; inactive = no such curve, though single readings can be large or run the other way; the % refers to the polarisation; note: % of control where 0% means no effect
Numbers without * were called inactive; ? = inconclusive; · = no result shown; ! = not confirmed by another sample; [ ] = dose if it differs, or a comment.

SMILES	Menin MLL FP TR	ClpP mod	p53 reactivator	CXXC DNA block	Menin MLL FP FL
COc1cc(/C=N/N2CCN(c3ccccc3OC)CC2)ccc1OC(C)=O	-25%	28µM*	15%	1%	1
CC(C)(C)N1C(=O)[C@H]2[C@H]3[C@H](O)[C@H](O)C/C(=N/OCc4ccccc4)[C@@H]3CC[C@@H]2C1=O	-16%[11.7 µM]	·	·	·	-2[11.7 µM]
COc1ccc(CCn2c(=O)[nH]c3cc(C(=O)N4CCN(c5ccccn5)CC4)ccc3c2=O)cc1OC	-23%	11µM*	2%	6%	-3
CCNc1ncc2nc(-c3ccc(F)cc3)c(=O)n(CCOC)c2n1	1%	·	·	·	?
Cc1ccccc1OCC(=O)NCC(=O)OCc1ccc2ccccc2c1	·	3%	·	·	·
COc1ccc(/C=N/Nc2nnc(-c3ccccc3)c(=O)[nH]2)cc1	3%	25µM*	-9%	7%	1
O=S(c1ccccc1)C(c1ccccc1)c1ccccc1 (stereo not given)	·	16µM*	·	·	·
O=C(O)Cc1sc(-c2ccccc2)nc1-c1ccccc1	·	32µM*	-2%	-10%	-3
Cc1ccc(C)c(N/C(N)=N/c2nc(C)cc(C)n2)c1	?	32µM*	7%	1%	3
CC(=O)Nc1cc(-c2ccc(C(=O)N3CCOCC3)cc2)cn2c(-c3ccccc3)cnc12	·	25µM*	·	·	·
Cc1cc(C)cc(OCC(=O)Nc2cccc(-c3nnc(-c4ccco4)o3)c2)c1	14%	32µM*	-3%	7%	0
COc1ccc(-c2nc(-c3cccc(C)c3)no2)cc1OC	29%	25µM*	?	0%	1
CCN(CC)CC(O)COc1ccc2c(c1)OCO2 (stereo not given)	-17%	13µM*	1%	-6%	4
O=C(N/N=C\c1cn(-c2ccccc2)nc1-c1ccccc1)c1ccc2c(c1)OCO2	25µM*	-21%	3%	27%	8
CCOc1ccc(NC(=O)CSC2=Nc3ccccc3C3=NC(CC(=O)NCc4ccccc4OC)C(=O)N23)cc1 (stereo not given)	·	1%	·	·	·
O=C(Nc1cc([N+](=O)[O-])c2[nH]c(=O)c3ccccc3c2c1)C(F)(F)F	·	32µM*	·	·	·
O=C(NCCN1CCOCC1)c1cc(-c2ccc(F)cc2)nc2ccccc12	·	25µM*	2%	·	·
O=C(O)c1cc(N=Nc2ccc(O)c(C(=O)O)c2)ccc1O	40µM*	·	·	-9%	-7
COc1cc(NC(C)=O)ccc1NC(=O)c1cc2ccccc2o1	-1%	-1%	·	-2%	2
Cc1cccc(N2C(=O)C(CC(=O)Nc3cccc(F)c3)N(Cc3cccs3)C2=O)c1 (stereo not given)	·	1%	·	·	·
CC(C)Cc1nc(N2CCN(C(=O)c3ccco3)CC2)c(C#N)c2c1CCCC2	?	5%	8%	-1%	1
Brc1ccc(/C=C2\C=Cc3ccccc32)cc1	·	1%	·	·	·
COC(=O)c1ccc(C(=O)OC)c(NC(=O)CCS(=O)(=O)Cc2ccccc2)c1	-18%	4%	-4%	4%	-1
O=C(COc1ccccc1C(=O)Nc1ccccc1)NCCCCc1ccccc1	·	-12%	·	·	·
CCCC(=O)NC1=C(C#N)C2(CCCCC2)Cc2ccccc21	-8%	-2%	-2%	2%	1
SMILES	Menin MLL FP TR	ClpP mod	p53 reactivator	CXXC DNA block	Menin MLL FP FL
CCOCCCNC(=S)NCCCNc1nc2ccc(C)cc2cc1C#N	-2%	·	10%	0%	2
C(=C\c1ccnc2ccccc12)/c1ccc(N2CCOCC2)cc1	·	1%	·	·	·
CC(=O)c1cccc(NC(=O)c2ccc3c(c2)c(C)c(C)n3Cc2ccc(Cl)cc2)c1	·	-5%	·	·	·
Cc1cc(-c2ccccc2)nc(N2CCC(C(=O)NCc3ccccc3Cl)CC2)n1	-19%	·	?	0%	2
Cc1nc([N+](=O)[O-])cn1CC(O)c1ccc2c(c1)OCCO2 (stereo not given)	·	-1%	·	·	·
COc1ccc(-c2cc(C(F)(F)F)nc(SCCC(=O)Nc3cc(C)on3)n2)cc1	33%	35µM*	·	-3%	2
O=c1c2ccccc2nc(/C=C/c2ccc(Cl)cc2)n1CCO	-4%	32µM*	-79%	1%	-3
O=C(O)c1cnn(-c2nc(-c3ccc(F)cc3)cs2)c1C(F)(F)F	18%	·	-1%	6%	1
COc1ccc(C(=O)NCC(c2ccc(N(C)C)cc2)N2CCc3ccccc32)cc1 (stereo not given)	·	-14%	·	·	·
COc1cc(COc2ccc3c(C)c(Cc4ccccc4)c(=O)oc3c2)cc(OC)c1OC	-9%	-1%	-14%	13%	4
CSc1ccccc1OCc1cc(C(=O)NCCN2CCCC(O)C2)no1 (stereo not given)	·	28µM*	27%	21%	·
CS(=O)(=O)N1CCN(c2ccccc2NC(=O)c2ccc(-c3ccc(Br)cc3)o2)CC1	-8%	32µM*	4%	11%	6
Nc1ccc(/C=C/c2ccnc3ccccc23)cc1[N+](=O)[O-]	·	-1%	·	·	·
Cc1ncsc1C(=O)N1N=C2/C(=C/c3ccccc3)CCCC2C1c1ccccc1 (stereo not given)	-3%	35µM*	2%	17%	3
CC1=CC(=O)c2c(O)ccc(O)c2C1=O	?	·	0%	32µM*	?
CCn1nc(-c2ccccc2C)nc2c(=O)n(C)c(=O)nc1-2	·	-2%	·	·	·
CCC1(c2ccc(F)cc2)NC(=O)N(CC(=O)Nc2ccc(-c3nc4ccc(C)cc4s3)cc2)C1=O (stereo not given)	-5%	7.9µM*	6%	10%	1
O=C(OCC#CCSc1nnc(-c2cccc3ccccc23)o1)c1cccs1	27%	28µM*!	-1%	2%	4
Cc1cccc(-c2nnc(-c3ccccc3)o2)c1	-2%	-15%	11µM*	-5%	0
O=C(NCc1cccnc1)[C@@H]1CC=C[C@@H]2CCN(C3CCCCC3)C(=O)[C@@H]21	·	1%	·	·	·
CN(C)c1ccc(/C=C/c2ccnc3c(-c4ccccc4)cccc23)cc1	·	2%	·	·	·
CCn1c(C)c(C)c2cc(C(=O)Nc3cccc(Cl)c3)ccc21	?	?	12%	16%	5
CC(C)CN1C(=O)c2ccc(NC(=O)c3cccs3)cc2C1=O	?	28µM*	21%	9%	5
CCCCCn1c(=NC(=O)c2ccco2)c(C(=O)OCC)cc2c(=O)n3ccccc3nc21	6%	16µM*	32%	6%	1
CC(C)CCCC(C)CCCC(C)CCCC(C)C(=O)O (stereo not given)	7%	·	·	·	-4
NC(=O)C1(Nc2ccccc2)CCCC1	·	1%	·	·	·
Cn1c2ccccc2n2c(=O)cc(-c3ccccc3)c(C#N)c12	·	-17%	6%	0%	2
C1=C/C(=C2/C=Cc3ccccc32)c2ccccc2N1	·	1%	·	·	·

High-throughput results deposited in PubChem BioAssay by National Center for Advancing Translational Sciences (NCATS).
